Test results as given in the supplement of paper PMC6555819.

How the values were obtained:
Test in all cases: PBM binding z-score (relative to random genomic background probes); higher = stronger binding; sequences stand for … in GC…GCGATTGACAGCGTAGAATGAAGG
[1] = tested on: FXR:RXRa (NR concentration 270 nM, RXRa partner concentration 90 nM)
Procedure, shortened: (§1)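 Probes were double-stranded and carried 34-nt variable regions with direct-repeat seeds, single-nucleotide variants, half-site ablations and random human genomic background sequences, printed on custom Agilent 4×180K protein-binding microarrays. Arrays were incubated 1 h with ligand-free nuclear receptor dimers in PBS pH 7.4, 2% milk, 0.02% Triton X-100, 1 mM DTT, 0.2 mg/mL BSA and 0.4 mg/ml salmon testes DNA. Antibodies against each partner (one per run) detected binding, and scanned fluorescence was regression-normalized. Binding z-scores use the random background probes as reference.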

[2] = tested on: LXRa:RXRa (NR concentration 270 nM, RXRa partner concentration 90 nM)
Procedure, shortened: as §1

[3] = tested on: LXRa homodimer (NR concentration 270 nM)
Procedure, shortened: as §1

[4] = tested on: LXRb:RXRa (NR concentration 270 nM, RXRa partner concentration 90 nM)
Procedure, shortened: as §1

[5] = tested on: LXRb homodimer (NR concentration 270 nM)
Procedure, shortened: as §1

[6] = tested on: PPARa:RXRa (NR concentration 270 nM, RXRa partner concentration 90 nM)
Procedure, shortened: as §1

[7] = tested on: PPARg:RXRa (NR concentration 180 nM, RXRa partner concentration 90 nM)
Procedure, shortened: as §1

[8] = tested on: PPARg:RXRa 270nM:90nM, anti-RXR (NR concentration 270 nM, RXRa partner concentration 90 nM)
Procedure, shortened: as §1

[9] = tested on: PPARg:RXRa 30nM:10nM, anti-RXR (NR concentration 30 nM, RXRa partner concentration 10 nM)
Procedure, shortened: as §1

[10] = tested on: PPARg:RXRa 90nM:30nM, anti-RXR (NR concentration 90 nM, RXRa partner concentration 30 nM)
Procedure, shortened: as §1

[11] = tested on: PPARg:RXRa DBDmut IVT, anti-RXR (DBD mutation: RXRa K156A/R161A, NR concentration 270 nM, RXRa partner concentration 90 nM)
Procedure, shortened: as §1

[12] = tested on: PPARg:RXRa IVT, anti-PPARg (NR concentration 270 nM, RXRa partner concentration 90 nM)
Procedure, shortened: as §1

[13] = tested on: PPARg DBDmut:RXRa IVT, anti-PPARg (DBD mutation: PPARg1 K132A/R137A, NR concentration 270 nM, RXRa partner concentration 90 nM)
Procedure, shortened: as §1

[14] = tested on: PPARg DBDmut IVT, anti-PPARg (DBD mutation: PPARg1 K132A/R137A, NR concentration 270 nM)
Procedure, shortened: as §1

[15] = tested on: PPARg homodimer (NR concentration 180 nM)
Procedure, shortened: as §1

[16] = tested on: PXR:RXRa (NR concentration 270 nM, RXRa partner concentration 90 nM)
Procedure, shortened: as §1

[17] = tested on: PXR homodimer (NR concentration 270 nM)
Procedure, shortened: as §1

[18] = tested on: RARa:RXR (NR concentration 270 nM, RXRa partner concentration 90 nM)
Procedure, shortened: as §1

[19] = tested on: RARa homodimer (NR concentration 270 nM)
Procedure, shortened: as §1

[20] = tested on: RARb:RXRa (NR concentration 270 nM, RXRa partner concentration 90 nM)
Procedure, shortened: as §1

| Sequence | PBM binding z-score [1] | PBM binding z-score [2] | PBM binding z-score [3] | PBM binding z-score [4] | PBM binding z-score [5] | PBM binding z-score [6] | PBM binding z-score [7] | PBM binding z-score [8] | PBM binding z-score [9] | PBM binding z-score [10] | PBM binding z-score [11] | PBM binding z-score [12] | PBM binding z-score [13] | PBM binding z-score [14] | PBM binding z-score [15] | PBM binding z-score [16] | PBM binding z-score [17] | PBM binding z-score [18] | PBM binding z-score [19] | PBM binding z-score [20] |
| --- | --- | --- | --- | --- | --- | --- | --- | --- | --- | --- | --- | --- | --- | --- | --- | --- | --- | --- | --- | --- |
| CGAACTAGGTCAGAACAGGACAGTAAAGGATGAT | 1.48 | 0.875 | -0.0273 | 0.738 | -0.326 | 3.33 | 5.37 | 4.63 | 1.83 | 3.65 | 7.08 | 7.22 | 1.86 | 1.17 | 1.1 | 1.02 | 0.0829 | 1.26 | 0.18 | 2.92 |
| CTACCAAGGTGAACAAGGTCGTGGATTACTATTC | 1.7 | 1.56 | -0.154 | 1.73 | -0.448 | 2.96 | 1.5 | 1.61 | 0.053 | 0.918 | 2.25 | 3.01 | 1.26 | -0.0966 | 1.98 | 2.46 | 0.298 | 2.92 | 0.0898 | 2.45 |
| GCTAGTTGGTCAGTAAAAGGTCTCACACCGGTCG | -0.182 | -0.0505 | -0.00726 | -0.0991 | -0.275 | 0.0782 | 0.203 | 0.834 | -0.473 | 0.379 | 0.501 | 0.748 | 0.0123 | -0.176 | 0.542 | -0.0714 | 0.00189 | 0.298 | -0.00415 | 1.19 |
| GCTTGTAGATCAAGATTAAGAAAGACTAAGCTAA | -0.857 | -0.792 | -0.561 | -0.525 | -0.737 | -0.32 | 0.226 | -0.333 | -0.252 | -0.334 | 0.366 | -0.13 | 0.0686 | 0.0924 | -0.256 | -0.671 | -0.582 | -0.252 | -0.194 | -0.426 |
| CGTCAAAGTTCAACTAAGGTACCGTAAAGCACGC | 7.12 | 6.16 | 4.3 | 4.18 | 2.24 | 5.12 | 4.93 | 5.42 | 2.29 | 4.15 | 0.831 | 1.71 | 0.452 | 0.671 | 2.68 | 4.87 | 3.81 | 3.96 | 1.72 | 5.21 |
| AGAACGAGGGCACGCTGAGTTGTTAGCAGAGTAG | 0.878 | 0.882 | -0.742 | 0.17 | -1.13 | 2.18 | 1.94 | 1.79 | 0.32 | 1.16 | 4.03 | 3.92 | 0.505 | 0.0717 | -0.208 | 0.851 | -0.39 | 0.724 | -0.521 | 2.62 |
| CCTAGTTGGTCAGGAGGTCAAACACCGGATATGA | 4.57 | 4.4 | 3.59 | 4.03 | 1.06 | 4.55 | 3.32 | 3.96 | 1.67 | 3.26 | 1.54 | 3.02 | 0.223 | 0.259 | 3.46 | 4.59 | 2.21 | 5.06 | 2.09 | 3.76 |
| CGTCCAAGGTCAAGGTCAGCGAAAGAGACTCGAA | 7.53 | 5.5 | 1.11 | 4.65 | 0.78 | 5.89 | 6.76 | 6.42 | 3.23 | 5.28 | 3.83 | 4.71 | 0.201 | -0.753 | 3.43 | 4.67 | 0.58 | 4.95 | 0.668 | 5.52 |
| ATCTCTAGGTAATCAAGTTCAGTGAATGCCGAAC | 0.473 | 1.01 | 1.61 | 0.658 | 0.711 | 1.01 | 0.317 | 1.19 | 0.611 | 1.19 | 2.71 | 2.29 | 0.964 | 0.455 | 0.892 | 1.95 | 2 | 0.799 | 0.778 | 1 |
| TCGAGGAGGTTACCAATGGGGCATTCAGCTTTCT | 0.893 | 2.72 | -0.21 | 2.47 | -0.369 | 2.29 | 0.171 | 1.2 | 1.46 | 1.09 | 1.15 | 1 | -0.386 | -0.775 | 0.8 | 1.05 | -0.411 | 1.43 | -0.136 | 1.67 |
| AATACAGGGTCATCGTTGGCCAGAGTACGCACAG | 7.42 | 6.21 | 2.13 | 4.57 | 1.5 | 5.96 | 6.68 | 5.97 | 2.51 | 4.75 | 2.72 | 4.4 | 1.78 | 2.43 | 2.34 | 4.57 | 0.72 | 5.31 | 1.34 | 4.37 |
| ACTAGCAGGCCAAGTTTAGGTCACTCAAACAAAG | 0.818 | 0.384 | 0.281 | 0.929 | -0.282 | 1.6 | 0.288 | 0.528 | -0.151 | 0.000314 | 0.729 | 1.54 | -0.154 | -0.113 | 0.824 | 0.86 | 0.177 | 1.7 | -0.431 | 2.33 |
| CGAAATAGGTCAGAACAGGACAGTGAAGGATGAT | 2.81 | 2.42 | 0.564 | 1.63 | 0.228 | 3.89 | 4.52 | 4.6 | 2.18 | 3.59 | 6.51 | 6.4 | 1.62 | 1.69 | 1.47 | 1.69 | 0.395 | 1.87 | 1.05 | 3.71 |
| GCGACTGGGGAATCAGCAGGTTACCATAACTTAA | -0.766 | -0.57 | -0.287 | 0.0771 | -1.25 | 0.0843 | 0.0906 | -0.19 | -0.448 | -0.292 | 0.44 | 0.213 | -0.564 | -0.355 | -0.3 | -0.375 | -0.366 | -0.13 | -0.219 | -0.211 |
